# Results published in PubChem BioAssay (NCI).
# The panel holds about 83,000 compounds, 20% with a hit somewhere; the sample as a whole holds those more often.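 The test compound was applied at a single concentration to cells in 96-well plates for 48 hours, and percent growth was recorded.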 Values without a mark were called inactive. Activity calls are given as the source filed them. How the source made its calls: active means growth percent below 10; inactive means the rest.
# How the values were obtained:
# Test in all cases: NCI-60 one-dose screen, 48 h (100 = growth as untreated, 0 = no growth, -100 = all killed)
# Conditions in all cases: 10 µM unless noted
# [1] = tested on: NCI-H23 lung
# [2] = tested on: NCI-H226 lung
# [3] = tested on: NCI-H322M lung
# [4] = tested on: HOP-62 NSCLC
# [5] = tested on: NCI-H460 lung
# [6] = tested on: MDA-MB-231 breast
# [7] = tested on: SF-268 CNS
# [8] = tested on: SF-539 CNS
# [9] = tested on: U251 CNS
# [10] = tested on: UACC-62 melanoma
# [11] = tested on: SK-MEL-28 melanoma
# [12] = tested on: SN12C renal
# [13] = tested on: UO-31 renal
# [14] = tested on: OVCAR-8 ovarian
# [15] = tested on: OVCAR-3 ovarian
# [16] = tested on: MDA-MB-435 melanoma
# [17] = tested on: SW-620 colon
# [18] = tested on: MCF7 breast
# [19] = tested on: KM12 colon
# [20] = tested on: 786-0 renal
SMILES,growth [1],growth [2],growth [3],growth [4],growth [5],growth [6],growth [7],growth [8],growth [9],growth [10],growth [11],growth [12],growth [13],growth [14],growth [15],growth [16],growth [17],growth [18],growth [19],growth [20]
CCOc1cc(C=C(C#N)C#N)cc(Br)c1O,99%,106%,98.1%,111%,102%,109%,95.6%,99.5%,96.5%,105%,109%,106%,88.9%,102%,98.8%,101%,106%,96%,103%,
COc1ccc(/C=C\c2cc(OC)c(OC)c(OC)c2)cc1N/C=C\C(=O)c1c[nH]c2ccccc12,26.6%,-0.606% (active),40.6%,39.3%,6.44% (active),18.4%,15.1%,-43.4% (active),15.5%,31%,33.8%,26.1%,26.4%,21.4%,-9.54% (active),-7.95% (active),24.7%,14.7%,3.99% (active),20.9%
Cc1cc(NC(=O)NCCOc2ccc(N3C(N)=NC(N)=NC3(C)C)cc2Cl)ccc1S(=O)(=O)F,40.2%,91.3%,43.4%,60.8%,9.44% (active),58%,29%,33.6%,10.7%,22%,51.8%,7.66% (active),81.6%,25.3%,53.2%,18.8%,23.4%,4.3% (active),20.1%,35.3%
CCCCNCCc1ccccn1,99.9%,110%,113%,107%,107%,114%,107%,109%,,109%,104%,112%,88.4%,102%,106%,109%,103%,92.1%,102%,97.6%
COc1cccc2c1C(=O)c1c(O)c3c(c(O)c1C2=O)CC(O)(/C(C)=N/NC(=O)CCC(=O)N/N=C(\C)C1(O)Cc2c(O)c4c(c(O)c2C(OC2CC(N)C(O)C(C)O2)C1)C(=O)c1c(OC)cccc1C4=O)CC3OC1CC(N)C(O)C(C)O1 (stereo not given),-44.8% [5 µM] (active),-68.1% [5 µM] (active),-31.6% [5 µM] (active),-31.3% [5 µM] (active),-44.3% [5 µM] (active),8.46% [5 µM] (active),-17.3% [5 µM] (active),-39.2% [5 µM] (active),-27% [5 µM] (active),-85.4% [5 µM] (active),-56.3% [5 µM] (active),-5.24% [5 µM] (active),-7.96% [5 µM] (active),13.1% [5 µM],-47.3% [5 µM] (active),-85.2% [5 µM] (active),-23.5% [5 µM] (active),2.38% [5 µM] (active),-29.8% [5 µM] (active),-14.4% [5 µM] (active)
Cc1cc(NC(=O)/C=C/c2ccc([N+](=O)[O-])cc2)ccc1S(=O)(=O)F,109%,105%,84.8%,103%,103%,99.6%,109%,112%,102%,98.2%,110%,92.4%,71.8%,98.6%,122%,99.7%,110%,91.8%,97%,89.1%
CC1(C)N=C(N)N=C(N)N1c1ccc(CCCCc2ccc(S(=O)(=O)F)cc2)c(Cl)c1,29.8%,31.8%,43.1%,5.05% (active),10.7%,34.3%,25.6%,22.9%,9.69% (active),18.3%,48.4%,,59.9%,16.5%,35.3%,15.7%,17.2%,-0.0775% (active),22.4%,22.1%
C[CH2][Pb]([CH2]C)([CH2]C)[O]C(=O)COc1ccccc1,-6.75% (active),23.2%,0.448% (active),-9.05% (active),4.05% (active),20.1%,-10.1% (active),-21.8% (active),-1.93% (active),25.3%,28.3%,8.52% (active),-6.3% (active),9.05% (active),-2.95% (active),-31.9% (active),6.03% (active),0.688% (active),1.59% (active),-22% (active)
CC1(C)N=C(N)N=C(N)N1c1ccc(OCCCCNC(=O)Nc2cccc(S(=O)(=O)F)c2)c(Cl)c1,39.8%,69.4%,57.6%,62.8%,14.2%,59.6%,44.4%,40.1%,15.6%,22.8%,60.3%,7.54% (active),90.1%,29.2%,82.3%,20.1%,27.1%,15%,41.7%,35.8%
Nc1nc(N)c(-c2ccc(Cl)c(Cl)c2)c(/C=C/c2ccc(S(=O)(=O)F)cc2)n1,106%,114%,89.8%,91.3%,77%,104%,97.4%,80.1%,89.1%,79.1%,98.1%,93.1%,74.7%,81.6%,95.4%,87.5%,78.5%,73.5%,86.8%,76.9%
O=[N+]([O-])c1ccc(F)c([N+](=O)[O-])c1F,111%,100%,91.7%,106%,106%,113%,103%,105%,101%,107%,116%,103%,78.3%,104%,103%,103%,88.2%,102%,94.1%,
C/C(=C\C(=O)O[C@H]1[C@@H]2[C@H](C)CC[C@H]2[C@]2(C)O[C@@]1(C1CCCCC1)C[C@H]2OC(=O)CO)c1ccccc1,50.8%,41.1%,84.5%,55.1%,13.7%,55.5%,26%,77.2%,24.2%,63.2%,64.6%,7.85% (active),-47.2% (active),19%,44.4%,61.7%,43.1%,3.04% (active),38.2%,-16% (active)
CC12CCC(=O)C=C1CCC1C2CCC2(C)C(C(=O)COC(=O)Cc3ccc(N(CCCl)CCCl)cc3)CCC12 (stereo not given),94%,72.5%,180%,106%,40.5%,108%,77.9%,63%,75.5%,66.3%,104%,73.2%,72.8%,79.1%,107%,96.1%,75.6%,70.5%,101%,93.7%
CC(C)(C)NCC(O)c1ccccc1Cl (stereo not given),25%,45%,28.3%,29.3%,6.76% (active),12.8%,26.6%,7.78% (active),10.2%,24%,48.2%,24.1%,48.1%,9.87% (active),-25.7% (active),-52.5% (active),22%,,3.52% (active),20.9%
c1ccc([As]=[As]c2ccccc2)cc1 (stereo not given),-37.2% (active),5.17% (active),-40.5% (active),-54.4% (active),-45.2% (active),-60.9% (active),-39.8% (active),-66.8% (active),-98.7% (active),-76.4% (active),-25.5% (active),-20.9% (active),-96% (active),-22.4% (active),-93% (active),-37.6% (active),-68.1% (active),-76.2% (active),9.67% (active),-90.4% (active)
C[CH2][Pb]([CH2]C)([CH2]C)[O]C(=O)c1ccc(N)cc1,51.2%,87.5%,79.6%,89.3%,69.5%,88.7%,72.9%,87.4%,77.4%,73.4%,58.8%,77.2%,52.1%,82.1%,57.5%,-72.9% (active),28.7%,56.1%,59.4%,80.2%
